Experimental data from ChEMBL document CHEMBL1961873, “Compounds: GSK PKIS; Assays: Nanosyn kinase panel” (2012).

Key:
[1] = biological target: Tyrosine-protein kinase CSK (Homo sapiens) (UniProt P41240); details: at 1 µM;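 further: each value is an averaged inhibition reading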
[2] = biological target: T1, Discoidin domain-containing receptor 2 (Homo sapiens) (UniProt Q16832); details: at 0.1 µM
T1 sequence (whole entry): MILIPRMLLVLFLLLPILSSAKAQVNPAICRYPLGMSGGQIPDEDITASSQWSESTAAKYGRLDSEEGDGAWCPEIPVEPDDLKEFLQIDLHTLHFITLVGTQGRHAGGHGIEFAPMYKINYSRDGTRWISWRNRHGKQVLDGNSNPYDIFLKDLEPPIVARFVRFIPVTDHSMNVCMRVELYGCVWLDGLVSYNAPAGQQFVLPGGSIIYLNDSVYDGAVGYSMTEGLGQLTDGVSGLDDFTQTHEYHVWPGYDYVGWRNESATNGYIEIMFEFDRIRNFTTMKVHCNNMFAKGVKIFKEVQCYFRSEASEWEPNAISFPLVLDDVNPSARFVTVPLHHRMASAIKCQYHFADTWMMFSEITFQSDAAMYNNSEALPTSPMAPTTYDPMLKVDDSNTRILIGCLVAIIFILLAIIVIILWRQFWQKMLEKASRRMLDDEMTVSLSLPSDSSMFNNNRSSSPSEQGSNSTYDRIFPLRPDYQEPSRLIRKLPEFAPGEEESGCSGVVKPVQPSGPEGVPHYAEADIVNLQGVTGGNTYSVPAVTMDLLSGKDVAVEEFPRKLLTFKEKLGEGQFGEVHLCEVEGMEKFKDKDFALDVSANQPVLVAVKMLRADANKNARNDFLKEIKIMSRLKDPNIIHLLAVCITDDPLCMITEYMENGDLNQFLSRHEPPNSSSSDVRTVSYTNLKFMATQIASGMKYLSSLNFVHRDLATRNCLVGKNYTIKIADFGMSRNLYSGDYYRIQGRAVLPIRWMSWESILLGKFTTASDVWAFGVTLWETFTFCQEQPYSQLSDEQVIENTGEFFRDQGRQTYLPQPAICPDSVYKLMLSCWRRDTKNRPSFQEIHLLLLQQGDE

[3] = biological target: T1, Discoidin domain-containing receptor 2 (Homo sapiens); details: at 1 µM
[4] = biological target: Epidermal growth factor receptor (Homo sapiens) (UniProt P00533); details: at 0.1 µM
Chain of Epidermal growth factor receptor (Homo sapiens) (P00533 whole entry): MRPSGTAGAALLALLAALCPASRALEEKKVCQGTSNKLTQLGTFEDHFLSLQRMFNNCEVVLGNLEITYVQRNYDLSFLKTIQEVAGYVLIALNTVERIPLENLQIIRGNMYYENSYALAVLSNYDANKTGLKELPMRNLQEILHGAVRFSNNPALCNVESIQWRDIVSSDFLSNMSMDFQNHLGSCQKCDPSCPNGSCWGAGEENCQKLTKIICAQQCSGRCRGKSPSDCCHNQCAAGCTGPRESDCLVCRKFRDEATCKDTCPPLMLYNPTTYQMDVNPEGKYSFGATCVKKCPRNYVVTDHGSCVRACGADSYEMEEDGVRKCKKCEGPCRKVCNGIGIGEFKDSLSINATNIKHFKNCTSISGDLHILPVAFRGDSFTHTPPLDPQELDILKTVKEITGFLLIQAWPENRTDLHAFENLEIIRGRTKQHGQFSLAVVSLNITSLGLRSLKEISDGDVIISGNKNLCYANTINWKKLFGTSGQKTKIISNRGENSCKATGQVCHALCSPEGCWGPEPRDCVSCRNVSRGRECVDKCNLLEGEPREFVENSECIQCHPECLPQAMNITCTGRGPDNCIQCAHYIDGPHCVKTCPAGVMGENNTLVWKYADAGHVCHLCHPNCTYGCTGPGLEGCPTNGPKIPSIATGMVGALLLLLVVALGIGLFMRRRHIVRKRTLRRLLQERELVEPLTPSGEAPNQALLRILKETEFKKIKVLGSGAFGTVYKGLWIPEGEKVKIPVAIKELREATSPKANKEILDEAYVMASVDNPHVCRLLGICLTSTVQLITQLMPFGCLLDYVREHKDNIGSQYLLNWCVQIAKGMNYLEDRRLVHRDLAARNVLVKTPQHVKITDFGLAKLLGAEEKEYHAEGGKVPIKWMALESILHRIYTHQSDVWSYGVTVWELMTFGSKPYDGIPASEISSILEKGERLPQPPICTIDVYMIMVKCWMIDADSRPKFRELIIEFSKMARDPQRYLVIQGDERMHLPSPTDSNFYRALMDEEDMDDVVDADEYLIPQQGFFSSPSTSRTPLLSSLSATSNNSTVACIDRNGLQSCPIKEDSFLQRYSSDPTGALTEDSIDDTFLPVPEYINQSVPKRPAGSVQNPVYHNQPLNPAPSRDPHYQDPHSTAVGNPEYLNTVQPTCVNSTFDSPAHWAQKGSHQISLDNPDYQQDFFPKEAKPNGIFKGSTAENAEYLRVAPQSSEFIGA

[5] = biological target: Epidermal growth factor receptor (Homo sapiens) (UniProt P00533); details: at 1 µM
[6] = system: Epidermal growth factor receptor (Homo sapiens), P00533 [L858R]; details: at 0.1 µM
Chain of Epidermal growth factor receptor (Homo sapiens), P00533 [L858R] (P00533 whole entry L858R): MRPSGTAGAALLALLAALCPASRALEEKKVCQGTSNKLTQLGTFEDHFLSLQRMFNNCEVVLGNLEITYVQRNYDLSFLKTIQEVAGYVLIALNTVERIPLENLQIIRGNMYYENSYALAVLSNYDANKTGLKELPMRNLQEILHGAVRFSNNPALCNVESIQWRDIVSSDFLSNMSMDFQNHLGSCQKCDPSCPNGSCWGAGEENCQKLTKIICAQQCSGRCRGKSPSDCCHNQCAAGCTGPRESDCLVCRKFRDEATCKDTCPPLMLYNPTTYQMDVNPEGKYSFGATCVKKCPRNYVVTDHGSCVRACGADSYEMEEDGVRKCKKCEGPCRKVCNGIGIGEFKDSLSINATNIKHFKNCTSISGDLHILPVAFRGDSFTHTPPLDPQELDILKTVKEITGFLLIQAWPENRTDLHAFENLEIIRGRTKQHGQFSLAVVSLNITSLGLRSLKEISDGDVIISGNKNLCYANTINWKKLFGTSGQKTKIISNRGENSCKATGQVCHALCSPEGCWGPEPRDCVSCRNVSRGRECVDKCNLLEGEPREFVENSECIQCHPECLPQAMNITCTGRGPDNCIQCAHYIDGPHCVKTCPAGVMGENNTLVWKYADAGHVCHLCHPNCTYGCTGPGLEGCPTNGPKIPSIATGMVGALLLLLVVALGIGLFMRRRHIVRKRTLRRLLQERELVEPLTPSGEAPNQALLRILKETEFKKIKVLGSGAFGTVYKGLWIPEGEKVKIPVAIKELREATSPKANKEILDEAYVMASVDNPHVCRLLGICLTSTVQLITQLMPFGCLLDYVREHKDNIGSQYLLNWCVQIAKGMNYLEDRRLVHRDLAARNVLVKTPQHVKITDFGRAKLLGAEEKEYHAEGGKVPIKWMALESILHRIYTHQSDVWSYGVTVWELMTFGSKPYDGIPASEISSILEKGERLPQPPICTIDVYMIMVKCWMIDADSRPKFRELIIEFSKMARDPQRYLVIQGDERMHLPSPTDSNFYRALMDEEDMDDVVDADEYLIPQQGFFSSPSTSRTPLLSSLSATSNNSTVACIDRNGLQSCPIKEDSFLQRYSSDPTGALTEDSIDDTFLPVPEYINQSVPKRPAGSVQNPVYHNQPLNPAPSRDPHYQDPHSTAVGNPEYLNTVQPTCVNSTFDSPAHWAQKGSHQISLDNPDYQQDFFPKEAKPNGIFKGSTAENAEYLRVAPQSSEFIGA

[7] = system: Epidermal growth factor receptor (Homo sapiens), P00533 [L858R]; details: at 1 µM
[8] = system: Epidermal growth factor receptor (Homo sapiens), P00533 [L861Q]; details: at 0.1 µM
[9] = system: Epidermal growth factor receptor (Homo sapiens), P00533 [L861Q]; details: at 1 µM
[10] = system: Epidermal growth factor receptor (Homo sapiens), P00533 [T790M]; details: at 0.1 µM
Chain of Epidermal growth factor receptor (Homo sapiens), P00533 [T790M] (P00533 whole entry T790M): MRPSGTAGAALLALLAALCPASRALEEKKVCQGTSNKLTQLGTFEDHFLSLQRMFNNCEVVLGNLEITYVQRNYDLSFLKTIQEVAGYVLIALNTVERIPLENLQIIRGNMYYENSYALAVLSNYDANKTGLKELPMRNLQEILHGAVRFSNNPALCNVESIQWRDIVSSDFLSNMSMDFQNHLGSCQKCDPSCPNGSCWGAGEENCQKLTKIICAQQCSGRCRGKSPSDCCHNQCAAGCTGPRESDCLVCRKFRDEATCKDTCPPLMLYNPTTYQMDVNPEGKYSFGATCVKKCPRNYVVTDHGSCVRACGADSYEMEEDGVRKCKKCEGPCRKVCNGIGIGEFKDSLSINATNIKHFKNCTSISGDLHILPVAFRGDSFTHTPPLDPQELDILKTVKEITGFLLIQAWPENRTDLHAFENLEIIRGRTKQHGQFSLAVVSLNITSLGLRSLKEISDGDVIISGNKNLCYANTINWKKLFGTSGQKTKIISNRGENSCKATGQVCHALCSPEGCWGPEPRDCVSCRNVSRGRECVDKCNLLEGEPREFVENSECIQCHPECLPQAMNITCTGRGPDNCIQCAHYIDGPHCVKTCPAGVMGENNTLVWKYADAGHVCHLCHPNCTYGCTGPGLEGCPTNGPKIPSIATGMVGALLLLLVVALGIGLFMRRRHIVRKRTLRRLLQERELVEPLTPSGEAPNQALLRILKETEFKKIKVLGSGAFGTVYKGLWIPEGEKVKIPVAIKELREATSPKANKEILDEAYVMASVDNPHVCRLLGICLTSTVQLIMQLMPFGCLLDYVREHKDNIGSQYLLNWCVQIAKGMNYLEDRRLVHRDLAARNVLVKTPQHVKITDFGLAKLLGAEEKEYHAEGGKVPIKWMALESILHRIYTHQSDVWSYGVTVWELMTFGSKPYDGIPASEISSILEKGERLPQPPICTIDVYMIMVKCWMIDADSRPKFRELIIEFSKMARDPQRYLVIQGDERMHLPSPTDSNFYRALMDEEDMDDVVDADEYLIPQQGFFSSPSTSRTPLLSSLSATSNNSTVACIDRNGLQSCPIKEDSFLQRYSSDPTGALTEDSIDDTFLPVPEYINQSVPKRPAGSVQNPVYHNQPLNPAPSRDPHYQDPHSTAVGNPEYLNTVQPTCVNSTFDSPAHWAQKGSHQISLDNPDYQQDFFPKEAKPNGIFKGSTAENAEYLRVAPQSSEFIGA

[11] = system: Epidermal growth factor receptor (Homo sapiens), P00533 [T790M]; details: at 1 µM
[12] = system: Epidermal growth factor receptor (Homo sapiens), P00533 [L858R,T790M]; details: at 0.1 µM
[13] = system: Epidermal growth factor receptor (Homo sapiens), P00533 [L858R,T790M]; details: at 1 µM
[14] = biological target: Ephrin type-A receptor 2 (Homo sapiens) (UniProt P29317); details: at 0.1 µM
Chain of Ephrin type-A receptor 2 (Homo sapiens) (P29317 whole entry): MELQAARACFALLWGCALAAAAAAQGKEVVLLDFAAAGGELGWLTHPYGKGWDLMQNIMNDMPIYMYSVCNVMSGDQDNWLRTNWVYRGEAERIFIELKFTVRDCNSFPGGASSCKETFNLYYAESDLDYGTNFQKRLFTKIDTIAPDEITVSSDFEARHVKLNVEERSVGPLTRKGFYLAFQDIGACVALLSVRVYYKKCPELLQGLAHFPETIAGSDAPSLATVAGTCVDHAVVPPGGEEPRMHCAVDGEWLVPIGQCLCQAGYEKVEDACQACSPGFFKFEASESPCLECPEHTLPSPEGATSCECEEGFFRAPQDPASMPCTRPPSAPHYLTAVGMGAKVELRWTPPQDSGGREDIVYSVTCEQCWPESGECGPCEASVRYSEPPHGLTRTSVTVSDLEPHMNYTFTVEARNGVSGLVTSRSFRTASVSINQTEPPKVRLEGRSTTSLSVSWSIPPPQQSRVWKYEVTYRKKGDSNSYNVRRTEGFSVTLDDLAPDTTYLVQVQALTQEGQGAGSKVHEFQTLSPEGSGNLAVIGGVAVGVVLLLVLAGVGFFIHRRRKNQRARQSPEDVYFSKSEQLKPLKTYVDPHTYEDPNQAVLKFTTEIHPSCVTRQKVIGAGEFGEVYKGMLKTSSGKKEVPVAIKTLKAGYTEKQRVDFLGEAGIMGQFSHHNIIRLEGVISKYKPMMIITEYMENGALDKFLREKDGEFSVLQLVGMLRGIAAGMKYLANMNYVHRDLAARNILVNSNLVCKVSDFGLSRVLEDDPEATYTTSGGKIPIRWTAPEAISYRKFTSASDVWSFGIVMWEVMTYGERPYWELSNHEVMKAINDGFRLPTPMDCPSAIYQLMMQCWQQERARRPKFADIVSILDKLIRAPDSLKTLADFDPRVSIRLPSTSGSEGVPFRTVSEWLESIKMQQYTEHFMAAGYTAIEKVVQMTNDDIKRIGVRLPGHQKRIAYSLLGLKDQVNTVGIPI

[15] = biological target: Ephrin type-A receptor 2 (Homo sapiens) (UniProt P29317); details: at 1 µM
[16] = biological target: T2, Ephrin type-A receptor 3 (Homo sapiens) (UniProt P29320); details: at 0.1 µM
T2 sequence (whole entry): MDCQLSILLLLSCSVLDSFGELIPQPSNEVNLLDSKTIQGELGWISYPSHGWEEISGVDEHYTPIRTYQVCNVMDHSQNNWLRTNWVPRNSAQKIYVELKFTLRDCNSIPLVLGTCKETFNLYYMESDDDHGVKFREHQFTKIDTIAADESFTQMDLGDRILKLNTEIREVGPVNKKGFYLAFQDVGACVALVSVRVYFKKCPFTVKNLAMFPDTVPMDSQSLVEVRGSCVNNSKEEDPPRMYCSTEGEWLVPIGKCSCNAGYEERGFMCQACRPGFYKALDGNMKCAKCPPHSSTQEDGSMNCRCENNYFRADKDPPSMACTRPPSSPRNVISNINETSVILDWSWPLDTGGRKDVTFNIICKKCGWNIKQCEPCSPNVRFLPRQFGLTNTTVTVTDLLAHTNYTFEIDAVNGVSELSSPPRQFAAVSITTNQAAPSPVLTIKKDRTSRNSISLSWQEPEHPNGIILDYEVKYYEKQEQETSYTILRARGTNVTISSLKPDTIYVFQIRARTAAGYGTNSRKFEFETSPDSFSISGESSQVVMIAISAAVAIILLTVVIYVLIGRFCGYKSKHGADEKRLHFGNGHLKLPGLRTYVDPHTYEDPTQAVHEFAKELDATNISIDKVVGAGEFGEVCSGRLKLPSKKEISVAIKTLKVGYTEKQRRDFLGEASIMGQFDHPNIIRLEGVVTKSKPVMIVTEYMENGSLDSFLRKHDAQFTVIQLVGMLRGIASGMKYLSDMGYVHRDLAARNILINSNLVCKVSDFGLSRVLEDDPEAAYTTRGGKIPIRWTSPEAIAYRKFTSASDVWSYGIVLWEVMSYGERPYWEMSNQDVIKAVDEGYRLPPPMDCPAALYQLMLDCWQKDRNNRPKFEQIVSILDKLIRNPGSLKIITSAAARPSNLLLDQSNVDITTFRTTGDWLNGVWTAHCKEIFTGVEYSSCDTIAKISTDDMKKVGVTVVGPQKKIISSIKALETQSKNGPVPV

[17] = biological target: T2, Ephrin type-A receptor 3 (Homo sapiens); details: at 1 µM
[18] = biological target: Ephrin type-A receptor 4 (Homo sapiens) (UniProt P54764); details: at 0.1 µM
[19] = biological target: Ephrin type-A receptor 4 (Homo sapiens) (UniProt P54764); details: at 1 µM
[20] = biological target: T3, Ephrin type-B receptor 2 (Homo sapiens) (UniProt P29323); details: at 0.1 µM;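 further: reported as mean inhibition of EPHB2, from the GSK PKIS dataset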
T3 sequence (whole entry): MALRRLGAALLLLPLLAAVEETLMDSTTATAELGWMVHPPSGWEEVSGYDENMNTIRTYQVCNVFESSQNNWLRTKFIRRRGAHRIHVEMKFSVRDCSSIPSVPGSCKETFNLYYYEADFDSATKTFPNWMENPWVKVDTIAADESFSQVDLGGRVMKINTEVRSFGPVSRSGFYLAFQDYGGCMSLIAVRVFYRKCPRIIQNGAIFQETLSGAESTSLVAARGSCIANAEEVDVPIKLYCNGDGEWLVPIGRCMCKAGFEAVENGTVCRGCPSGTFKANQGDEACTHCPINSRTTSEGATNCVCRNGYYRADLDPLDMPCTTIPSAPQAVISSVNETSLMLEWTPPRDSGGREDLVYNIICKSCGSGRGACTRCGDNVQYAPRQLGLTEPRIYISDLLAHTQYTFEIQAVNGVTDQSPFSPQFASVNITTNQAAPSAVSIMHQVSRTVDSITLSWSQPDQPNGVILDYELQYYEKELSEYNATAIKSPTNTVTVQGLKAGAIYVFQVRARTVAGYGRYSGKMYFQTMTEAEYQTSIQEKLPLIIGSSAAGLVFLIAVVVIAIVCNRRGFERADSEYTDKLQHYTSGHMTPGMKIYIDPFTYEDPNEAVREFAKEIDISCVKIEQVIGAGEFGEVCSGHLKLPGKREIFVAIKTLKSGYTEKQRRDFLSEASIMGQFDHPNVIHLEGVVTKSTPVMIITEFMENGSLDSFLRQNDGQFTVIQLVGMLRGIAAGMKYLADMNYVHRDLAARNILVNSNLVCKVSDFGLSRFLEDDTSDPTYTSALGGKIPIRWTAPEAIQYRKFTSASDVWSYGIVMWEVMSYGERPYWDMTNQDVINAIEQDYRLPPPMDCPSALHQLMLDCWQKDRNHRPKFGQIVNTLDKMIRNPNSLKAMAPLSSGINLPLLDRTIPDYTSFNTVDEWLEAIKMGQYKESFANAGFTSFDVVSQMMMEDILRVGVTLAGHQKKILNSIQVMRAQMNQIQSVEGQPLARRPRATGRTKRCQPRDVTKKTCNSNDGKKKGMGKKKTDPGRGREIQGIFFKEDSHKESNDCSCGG

Chain of Tyrosine-protein kinase CSK (Homo sapiens) (P41240 2-450 limits assumed): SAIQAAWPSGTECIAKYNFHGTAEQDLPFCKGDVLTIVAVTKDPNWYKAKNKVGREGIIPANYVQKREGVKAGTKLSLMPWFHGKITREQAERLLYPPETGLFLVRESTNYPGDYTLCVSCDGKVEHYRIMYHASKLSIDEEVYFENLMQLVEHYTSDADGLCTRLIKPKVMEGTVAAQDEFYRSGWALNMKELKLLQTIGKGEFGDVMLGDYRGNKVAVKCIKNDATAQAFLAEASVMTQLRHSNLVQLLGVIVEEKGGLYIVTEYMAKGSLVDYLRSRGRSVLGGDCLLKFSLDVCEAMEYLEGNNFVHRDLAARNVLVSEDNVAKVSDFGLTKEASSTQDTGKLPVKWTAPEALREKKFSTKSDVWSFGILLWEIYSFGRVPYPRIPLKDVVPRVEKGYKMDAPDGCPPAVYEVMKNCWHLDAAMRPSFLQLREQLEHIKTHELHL

Row | SMILES | inhibition [1] [%] | inhibition [2] [%] | inhibition [3] [%] | inhibition [4] [%] | inhibition [5] [%] | inhibition [6] [%] | inhibition [7] [%] | inhibition [8] [%] | inhibition [9] [%] | inhibition [10] [%] | inhibition [11] [%] | inhibition [12] [%] | inhibition [13] [%] | inhibition [14] [%] | inhibition [15] [%] | inhibition [16] [%] | inhibition [17] [%] | inhibition [18] [%] | inhibition [19] [%] | inhibition [20] [%]
1 | NS(=O)(=O)c1cccc(-c2ccc3c(NC(=O)C4CC4)n[nH]c3c2)c1 | -3.46 | -0.11 | -9.65 | 0.04 | 0.71 | -0.88 | -2.32 | 1.67 | -0.49 | -1.44 | -1.45 | -1.29 | 3.22 | -4.33 | -3.03 | -5.8 | -2.02 | -5.25 | -5.49 | -1.84
2 | Fc1cccc(COc2ccc(Nc3ncnc4sc(-c5cccs5)cc34)cc2Cl)c1 | 3.11 | -0.48 | 0.6 | – | – | – | – | – | – | – | – | – | – | -3.04 | -2.75 | -3.5 | -1.54 | -0.88 | 2.82 | 5.23
3 | COc1ccc(-c2nn3ncccc3c2-c2ccnc(Nc3ccc(Cl)c(C(F)(F)F)c3)n2)cc1 | 5.3 | 0.69 | 3.24 | 0.68 | 3.67 | 1.63 | 14.3 | 2 | 5.96 | 0.44 | 3.31 | 0.9 | 4.78 | 0.97 | 0.97 | 3.2 | 3.4 | 6.57 | 10.2 | 3.9
4 | CC1=C(C(=O)Nc2ccc3[nH]ncc3c2)C(c2ccc3ccccc3c2)CC(=O)N1 (stereo not given) | 8.49 | 1.3 | 0.24 | 1.29 | 5.76 | 3.81 | 6.61 | 2.89 | 1.33 | 1.06 | 3.65 | 4.92 | 23.5 | -0.93 | 0.37 | 3.77 | 6.3 | 6.86 | 10.2 | 7.74
5 | Cc1cccc(-c2n[nH]cc2-c2ccc3ncccc3n2)n1 | 0.97 | 0.57 | 0.86 | -0.16 | 0.24 | -0.08 | -1.71 | -1.59 | -1.42 | -0.88 | -0.3 | -1.54 | -0.13 | -2.12 | -2.51 | 0.6 | 3.6 | 3.45 | 4.46 | 1.55
6 | CC(C)=Cc1cccc2c1/C(=N/Nc1ccc(S(N)(=O)=O)cc1)C(=O)N2 | 1.41 | 0.85 | 7.39 | 2.03 | 5.14 | 1.48 | 9.14 | 1.19 | 3.55 | 1.38 | 1.05 | 2.29 | 2.58 | 0.83 | 3.1 | 2.78 | 3.12 | 4.39 | 11 | 1.72
7 | Cn1cc(C=C2C(=O)Nc3cccnc32)c2ccccc21 | -0.79 | 0.93 | 4.03 | – | – | – | – | – | – | – | – | – | – | 1.74 | 0.79 | 2.31 | 4.83 | 5.07 | 6.23 | 3.99
8 | CCCN1CCC=C(c2ccc(Nc3nc(Nc4ccccc4C(N)=O)c4cc[nH]c4n3)c(C)c2)C1 | 1.79 | 1.12 | 3.26 | 3.3 | 8.18 | 0.06 | 9.35 | 1.44 | 6.61 | 2.92 | 25.1 | 7.32 | 51.6 | 1.69 | -0.07 | 3.53 | 2.81 | 5.85 | 10.8 | 8.59
